# Source: PubChem BioAssay (National Center for Advancing Translational Sciences (NCATS))
# GLS inh = inhibitors of human glutaminase (GLS); O94925; AID 624170; GLS enzymatic activity, qHTS titration; Potency, µM (highest dose often 45.5 µM), without a hit: at the highest dose activity change, negative = inhibition, hits mostly inhibitors; 410,000 compounds, 0.21% hits; also: % is scaled to controls: 0 for no effect and ±100 for the full control effect
#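 Human kidney-isoform GLS in 45 mM KH2PO4 pH 8.2, 0.02% Tween-20, with compound, started with 1mM L-Glutamine (added stock). Glutamate oxidase/HRP/Amplex red coupled fluorescence read at start and after 30 min at RT.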
# BAZ2B inh = blocks human BAZ2B | Q9UIF8 | AlphaScreen BAZ2B-H3K14Ac peptide displacement | Potency, µM (top dose mostly 114 µM), inactives show at the top dose activity change, negative = inhibition, usual class: inhibitors | 360,000 compounds, 4.4% hits; also: % is scaled to controls: 0 for no effect and ±100 for the full control effect; nearly all actives have a fitted effect of over 60% in size
#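 AlphaScreen displacement of biotin-H3(5-23)K14Ac peptide (50 nM final) from BAZ2B (50 nM final) in PBS pH 7.4, 0.01% Tween-20; complex preformed 30 min RT, then compounds (top 110 uM) 30 min RT, beads 20 min dark.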
# G9a block = blocks human histone lysine methyltransferase G9a. Q96KQ7. G9a H3K9 monomethylation, AlphaScreen, 2 h. 350,000 compounds, 8.8% hits. Potency, µM (top dose mostly 102 µM), without a hit: top-dose activity, negative = inhibition, most hits filed as inhibitors; also: % is scaled to controls: 0 for no effect and ±100 for the full control effect; nearly all actives have a fitted effect of over 75% in size
# Target sequence (Q96KQ7 913-1193 limits assumed): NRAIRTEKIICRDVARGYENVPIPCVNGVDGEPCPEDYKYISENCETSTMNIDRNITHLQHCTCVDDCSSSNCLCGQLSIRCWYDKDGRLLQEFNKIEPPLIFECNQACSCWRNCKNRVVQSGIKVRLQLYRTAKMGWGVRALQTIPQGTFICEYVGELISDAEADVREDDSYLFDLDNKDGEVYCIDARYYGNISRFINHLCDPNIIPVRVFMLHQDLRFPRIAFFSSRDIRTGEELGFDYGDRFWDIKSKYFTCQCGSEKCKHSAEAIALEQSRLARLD
#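 Readings reflect AlphaScreen signal from monomethyl-H3K9 antibody detection. HMT at 20 nM; substrate b-H3K9 500 nM; cofactor SAM 20 uM; 2 h RT reaction; compounds tested as titrations in qHTS with 15 min preincubation.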
# HP1b chromo inh = inhibitors of HP1-beta chromodomain binding to methylated histone tails; P83916; AlphaScreen HP1-beta / biotin-H3K9me3 peptide binding; Potency, µM (titrated, usually from 114 µM), inactives show at the top dose activity change, negative = inhibition, actives largely listed as inhibitors; 390,000 compounds, 0.56% hits; AID 540317; also: nearly all actives have a fitted effect of over 70% in size
# Target sequence (P83916 whole entry, looked up): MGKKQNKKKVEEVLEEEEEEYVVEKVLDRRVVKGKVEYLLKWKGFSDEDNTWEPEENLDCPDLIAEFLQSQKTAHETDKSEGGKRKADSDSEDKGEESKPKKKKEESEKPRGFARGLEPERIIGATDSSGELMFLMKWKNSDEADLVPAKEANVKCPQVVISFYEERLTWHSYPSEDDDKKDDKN
#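 HP1-beta protein (50 nM final) preincubated 30 min at room temperature with biotinylated H3(1-18)K9me3 peptide (50 nM) in PBS pH 7.4, 0.01% Tween-20, then compound added for 30 min. AlphaScreen streptavidin donor/nickel chelate acceptor beads (10 ug/mL final), 30 min dark, luminescence read.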
# JMJD2A Tudor inh = JMJD2A Tudor domain (human) inhibition; AlphaScreen JMJD2A-Tudor / H3K4me3 peptide binding; Potency, µM (titrated, usually from 114 µM), for inactives: at the highest dose activity change, negative = inhibition, most hits filed as inhibitors; 390,000 compounds, 4.4% hits; also: % is scaled to controls: 0 for no effect and ±100 for the full control effect; nearly all actives have a fitted effect of over 50% in size
# * hit, by the source's call; ? = inconclusive; nt = not tested or not shown; [ ] = remark or other dose. Compounds with a hit are over-represented: about 10% of the library has one in this group of screens. Calls follow the shape of the dose curve; as a rule, active = well fitted curve in the direction sought with a large enough effect; inconclusive = small, poorly fitted or top-dose-only effect, or another doubt; inactive = no such curve, though single readings can be large; an effect the other way counts as inactive or inconclusive. Potency is read from the fitted curve at half-maximal effect.
SMILES,GLS inh,BAZ2B inh,G9a block,HP1b chromo inh,JMJD2A Tudor inh
Cc1cccc(C)c1N1CCN(C(=O)Cn2cncn2)CC1,3%,-25%,18µM*,3%,?
Cn1c(=O)c(-c2ccccc2)nc2cncnc21,nt,nt,-3%[0.501 µM],nt,nt
CC(=O)Nc1nnc(C2=COCCO2)o1,-10%,79µM*,-16%,38%,22µM*
Cc1c(NC(=O)C2CC(c3c(F)cccc3Cl)=NO2)c(=O)n(-c2ccccc2)n1C (stereo not given),-1%,47%,-6%[12.7 µM],30%,-4%
O=C(O)c1ccccc1Nc1cccc(OCc2ccc3ccccc3n2)c1,-3%,45µM*,11µM*,-6%,?
CCCOC(=O)c1cc(-c2ccc(/C=C3/C(=O)N(C)C(=O)C(C#N)=C3C)o2)ccc1Cl,25%,nt,nt,?,56µM*
COc1ccc(-c2cc3onc(-c4c(Cl)cccc4Cl)c3c(=O)n2C)cc1,1%,-15%,5%[2.33 µM],22%,-19%
CCOc1cc(N2CCOCC2)c(OCC)cc1NC(=O)Cc1cccc2ccccc12,26%,22µM*,3.5µM*,-17%,?
CC(=O)N1CCN(C(=O)CNC(=O)c2cccs2)CC1,-4%,-11%,-3%[2.33 µM],40%,-11%
O=C(NCCS(=O)(=O)N1CCN(c2ccccc2)CC1)C12CC3CC(CC(C3)C1)C2,-4%,nt,nt,nt,nt
COc1ccc(-c2cc(C(=O)Nc3cccc(O)c3)on2)cc1OC,3%,?,14µM*,-9%,?
Cc1ccnc2nc(C(=O)Nc3nc4ccccc4s3)nn12,2%,0%,5%[59 µM],15%,16µM*
CC1=NOC(=O)/C1=C\c1ccc(-c2cccc(Cl)c2)o1,-25%,?,25µM*,0%,?
CCOc1cc(NC(=O)c2ccccn2)c(OCC)cc1NC(=O)c1ccccc1,1%,-1%,-2%,55%,1%
O=C(NC(=S)Nc1ccc(N2CCOCC2)cc1)c1cncc(Br)c1,24%,?,?,?,-29%
CCN(CC)c1ccc(CNC(=O)C/C(C)=N/NC(=O)COc2ccc(C)cc2Br)cc1,11%,45µM*,?,?,?
O=C1CCCN1CCCNc1ncnc2c1[nH]c1ccc(Cl)cc12,3%,13%,-44%[59 µM],25%,-1%
O=[N+]([O-])c1cc(Cl)c(Cl)c(Cl)c1Cl,-1%,?,8%[0.501 µM],-4%,-32%
Cc1ccc(NC(=S)NNc2ccc([N+](=O)[O-])cc2S(=O)(=O)Nc2ccccc2C(=O)O)cc1C,?,11µM*,11µM*,?,50µM*
O=C(Nc1ccc(N2CCOCC2)cc1)c1cccc(-n2cnnc2)c1,0%,-22%,45µM*,-11%,-15%
O=C(O)C(=O)/C(=C\c1ccsc1)c1ccc2ccccc2n1,15%,-6%,?,5%,89µM*
COc1ccc(S(=O)(=O)N(C(=O)c2ccncc2)c2ccc3oc4c(c3c2)CCCC4)cc1,-2%,-38%,-17%[59 µM],0%,-28%
CCCOc1ccc(C(=O)CCCC(=O)c2ccc(OCCC)cc2)cc1,-1%,44%,nt,48%,12%
Cc1cccc(C(=O)NC2C(=O)NNC2c2ccc(Cl)cc2)c1 (stereo not given),7.9µM*,nt,16µM*,11%,-29%
CCOc1ccc(N2CC(C(=O)OCC(=O)c3ccc(OC)cc3)CC2=O)cc1 (stereo not given),-5%,-12%,-10%,7%,56µM*
SMILES,GLS inh,BAZ2B inh,G9a block,HP1b chromo inh,JMJD2A Tudor inh
Cc1ccc(S(=O)(=O)N2[C@@H](c3ccc(Cl)cc3)C(C(=O)O)=CC[C@H]2c2ccc(C(C)C)cc2)cc1,47%,79µM*,15%[2.33 µM],15%,-18%
COCCCNC1=C(Cl)C(=O)c2ccccc2C1=O,9%,35µM*,40µM*,?,?
COc1cccc(OC)c1C(=O)OCC(=O)N1CCC(Cc2ccccc2)CC1,0%,nt,nt,32%[57 µM],-14%
O=C(Nc1ccc(Nc2ccccc2)cc1)c1ccc(Cl)c([N+](=O)[O-])c1,1%,40µM*,nt,?,50µM*
Nc1nc(SCC(=O)N2CCN(c3ccc(F)cc3)CC2)n[nH]1,20%,-6%,-12%[59 µM],21%,-16%
COc1cnc(-c2ccccn2)nc1Sc1ccccc1Cl,-7%,-36%[57.1 µM],100%[59 µM],4%,?
CCC(=O)Nc1ccc(N/C(N)=N/c2nc(C)cc(C)n2)cc1,0%,-2%,3%,12%,-18%
COc1ccc(Cl)cc1NC(=O)c1ocnc1C,0%,-1%,50µM*,28%,-3%
N#Cc1ccccc1Oc1ccc(S(=O)(=O)N2CCCCC2)cn1,-1%,2%,1%[0.501 µM],38%,2%
CCCCN(C(=O)CSc1nnc(-c2ccccc2)n1C)c1c(N)n(Cc2ccccc2)c(=O)[nH]c1=O,2%,1%,10µM*,20%,-12%
Cc1ccc(C2C3=C(CC(C)(C)CC3=O)Nc3onc(C)c32)cc1 (stereo not given),10%,?,-16%[59 µM],48%,3%
COc1ccc(CCN(C)CC(=O)Nc2cc(C)nc3ccccc23)cc1OC,-34%,22µM*,4.5µM*,22µM*,0.79µM*
O=C(CCc1ccc(O)c(O)c1)NNC(=S)Nc1ccc(Br)cc1Cl,10%,-2%,18µM*,-15%,-18%
CCC(C)N=C1Sc2nc3ccc(C)cc3cc2CN1CCOC (stereo not given),-8%,-19%,5µM*,-10%,45µM*
O=C(CCCSc1ccccc1)Nc1nc(-c2ccccn2)cs1,-4%,-1%,?,16%,-27%
Cc1ccc(Cn2c(C)c(C(=O)NCc3ccc4c(c3)OCO4)sc2=O)cc1,-16%,nt,nt,nt,nt
O=C(Nc1nnc(-c2cccnc2)o1)c1cccc([N+](=O)[O-])c1,nt,?,-3%,nt,nt
Cc1ccc(S(=O)(=O)N2CCOCC2)cc1C(=O)Nc1ccc(N2CCCCCC2)cc1,0%,40µM*,0%[0.501 µM],?,22µM*
CCOC(=O)c1cc(C#N)c(SCC(=O)Nc2ccc(C(C)=O)cc2)[nH]c1=O,-5%,-24%,?,20%,2%
COc1ccc(/C=N/NC(C)(C)C)c(OC)c1,-25%,?,13µM*,17%,-17%
CCc1ccc(S(=O)(=O)c2nnn3c2nc(NC(C)C)c2sccc23)cc1,-3%,-8%,-18%[59 µM],24%,-5%
COc1ccc(CN2CCN(Cc3cccc(Oc4ccccc4)c3)CC2)c(OC)c1OC,-7%,20µM*,45µM*,25µM*,4µM*
COC(=O)CNc1c(-c2ccccc2)nc2ccc(Br)cn12,44%,58%,-108%,14%,-35%
O=C(Nc1nc(-c2ccccn2)cs1)c1cc2ccccc2o1,8%,22µM*,-36%,31%,25µM*
Cn1c(=O)c2c(nc(SCC(=O)O)n2Cc2cc3c(cc2Cl)OCO3)n(C)c1=O,-26%,?,?,58%,45µM*
COc1ccc(Nc2nc(-c3ccccc3)nc3ccccc23)c(OC)c1,13%,61%,127%,161%,61%
